# Reference: PubChem BioAssay AID493185 (National Center for Advancing Translational Sciences (NCATS), 2011)
# Unmarked numbers belong to inactive results. Activity calls are given as the source filed them. The call rests on the fitted dose curve; in most records, active means well fitted activation curve with a large enough effect; inconclusive means small, poorly fitted or top-dose-only effect; inactive means no such curve, though single readings can be large or run the other way.
# Experiment: Counterscreen for Identifying a Potential Treatment of Ataxia-Telangiectasia: Hit Validation; on activation: 0% is about no effect
# Settings: cell-free AlphaLISA/AlphaScreen artifact counterscreen, PBS only, no cells; series mostly up to 76.9 µM; activation: at the top concentration
# Source text: NIH Chemical Genomics Center [NCGC]
# NIH Molecular Libraries Probe Centers Network [MLPCN]
# Assay Submitter (PI): Wei Zheng and Yosef Shiloh
# Ataxia-telangiectasia (A-T) is a devastating and progressive disease for which, there is no cure. Although A-T is a multisystem disease, it is stereotyped characterized by its neurological symptoms such as truncal ataxia, due to cerebellar cortical degeneration of the Purkinje and granule cells. Other symptoms of A-T are telangiectasias (dilated blood vessels), primary immunodeficiency, marked sensitivity to ionizing radiation (IR), chromosomal instability and predisposition to cancer.
# The underlying genetic cause of A-T is null mutations in the ATM (A-T mutated) gene. ATM is a nuclear serine/threonine kinase that functions as a master regulator of the cellular responses to double strand breaks (DSBs) in the DNA. Upon activation by DSBs, ATM phosphorylates a plethora of downstream targets, including KAP-1 on […]. KAP-1 phosphorylation occurs shortly in response to DSBs and mediates global chromatin relaxation, which facilitates DSB repair. To screen for small molecules that will compensate for the loss of ATM in cells derived from A-T patients, we monitored KAP-1 phosphorylation as a readout for ATM-like activity using an AlphaLISA assay.
# 3. Library compounds, 23 nl, 76.7 - 0.61uM dilution series final concentration
# 4. Incubation, 60 min, 37C, 5% CO2, 95% humidity
# 6. Incubation, 30 min, 37C, 5% CO2, 95% humidity
# 7. Reagent, 1 ul, Premixed detection reagents and lysis buffer
# 8. Reagent, 1 ul, 0.6% Antifoam A
# 9. Incubation, 6 hr, 25C, 95% humidity
# 10. Readout, EnVision, EnVision plate reader. AlphaScreen 1536-well protocol
# PBS was dispensed into medium-binding white solid-bottom tissue culture treated Kalypsys plates with a Multidrop dispenser. Detection reagent and lysis buffer was 3.75nM Rab-a-pKAP1 antibody bound to 75 ng/ul AlphaScreen SA donor bead, 3.75 nM Biot-M-a-KAP1 antibody bound to AlphaLISA protein A acceptor bead, 0.5x protease inhibitor cocktail and 0.25x PerkinElmer lysis buffer. EnVision protocol for 1536-well AlphaScreen read (30ms excitation, 100ms read), about 10 min/plate. This assay is similar to the primary screen but is without cells. It aims to identify artifacts of the assay platform and unspecific hits.
# Potency means the concentration at half of the fitted maximal effect.
SMILES,activation [%],Potency
CCCCn1c(O)c(C(=O)/C=C/c2c[nH]c3ccccc23)c(=O)[nH]c1=O,-9.23,–
C/C=C/c1ccc2c(c1)OCO2,-4.92,–
Cc1ccc(C)c(NP(=O)(Oc2ccccc2)Oc2ccccc2)c1,-6.77,–
CC1(C)C[C@H]2C=C(C=O)[C@]3(C=O)C[C@]3(C)[C@H]2C1,-6.15,–
CC(C)c1ccc(-n2c(O)c(C=NC(CCS(C)=O)C(=O)O)c(=O)[nH]c2=S)cc1 (stereo not given),-12.3,–
O=C(c1cccnc1)C1CCCN(Cc2nc(-c3cnccn3)no2)C1 (stereo not given),-21.5,–
CCCCC(=O)N/N=C/c1c(O)n(CCC2=CCCCC2)c(=O)[nH]c1=O,-8.2,–
CN1CCCC(C(O)(c2ccccc2)c2ccccc2)C1 (stereo not given),-26.9,–
CCN1C(=O)N(CC)C(=O)C2(Cc3ccccc3N3CCN(c4ccccc4)CC32)C1=O (stereo not given),-4.1,–
CC(=O)OC1CC[C@]2(C#N)[C@H]3CC[C@]4(C)[C@H](C5C=CC(=O)O5)CCC4(O)C3CCC2(O)C1 (stereo not given in full),4.51,–
CN1CCN(c2ccc([N+](=O)[O-])c3no[n+]([O-])c23)CC1,-7.38,–
Cc1cc(O)c2c(c1)C(=O)C13C(=C2O)C(=O)[C@H]2[C@@H](O)[C@@H]1[C@H]1[C@H](O)[C@@H]3C(=O)C3=C(O)c4c(O)cc(C)cc4C(=O)C312 (stereo not given in full),–,7.33 µM (active)
COC(=O)C1=C(c2ccc(OCc3ccccc3)cc2)C[C@@H]2CC[C@H]1N2C(=O)NCc1cccc(C(F)(F)F)c1,17.7,–
CCc1ccc(N2C(=O)NC(=O)/C(=C\C=C\c3ccco3)C2=O)cc1,-6.15,–
CCN(CC)S(=O)(=O)c1ccc(C(=O)NC2CN3CCC2CC3)cc1 (stereo not given),-5.26,–
O=C1Nc2ccccc2C1Cc1nc2ccccc2c(=O)n1-c1ccccc1 (stereo not given),-12.3,–
Cc1cccc(N2C(=O)NC(=O)/C(=C\C=C\c3ccco3)C2=O)c1,-38.5,–
Cc1nc2ccccc2c(=O)n1-c1ccc(F)cc1F,2.46,–
CCN(CC)S(=O)(=O)c1cccc(N=Nc2c(O)n(CC)c(=S)n(CC)c2=O)c1,-12.3,–
Cc1ccc(-n2c(O)c(C=NCC3CCCO3)c(=O)[nH]c2=O)c(C)c1 (stereo not given),0,–
